# Reference: the supplement of paper PMC8728848
# The sample as a whole holds a higher share of the strongest signals than the screen did.
# Assays:
# Assay in all cases: glycan array binding signal (z-score within array); higher = stronger binding
# Conditions in all cases: glycan notation: IUPAC condensed, linker removed
# [1] = target: Gal3S(b1-4)GlcNAc
# How it was run: (§1)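 The Consortium for Functional Glycomics database supplied 3228 glycan arrays, of which those lacking an available protein sequence were dropped. The binding signal, a within-array Z-score, was averaged across arrays of the same protein sequence and across linkers. Negative scores can be read as non-binding.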
# [2] = target: Gal6S(b1-3)GlcNAc6S
# How it was run: as §1
# [3] = target: GalNAc(a1-3)GalNAc
# How it was run: as §1
# [4] = target: GalNAc(a1-3)GalNAc(b1-3)Gal(a1-4)Gal(b1-4)GlcNAc
# How it was run: as §1
# [5] = target: GalNAc(b1-4)GlcNAc(b1-3)GalNAc(b1-4)GlcNAc
# How it was run: as §1
# [6] = target: GalNAc3S(b1-4)[Fuc(a1-3)]GlcNAc
# How it was run: as §1
# [7] = target: Glc(a1-4)Glc
# How it was run: as §1
# [8] = target: GlcNAc(b1-2)[GlcNAc(b1-6)]Man(a1-6)[GlcNAc(b1-4)][GlcNAc(b1-2)Man(a1-3)]Man(b1-4)GlcNAc(b1-4)GlcNAc
# How it was run: as §1
# [9] = target: GlcNAc(b1-3)Gal(b1-4)GlcNAc(b1-3)Gal(b1-4)GlcNAc(b1-3)Gal(b1-4)GlcNAc(b1-2)[GlcNAc(b1-3)Gal(b1-4)GlcNAc(b1-3)Gal(b1-4)GlcNAc(b1-3)Gal(b1-4)GlcNAc(b1-6)]Man(a1-6)[GlcNAc(b1-3)Gal(b1-4)GlcNAc(b1-3)Gal(b1-4)GlcNAc(b1-3)Gal(b1-4)GlcNAc(b1-2)Man(a1-3)]Man(b1-4)GlcNAc(b1-4)[Fuc(a1-6)]GlcNAc
# How it was run: as §1
# [10] = target: GlcNAc(b1-3)Gal(b1-4)GlcNAc(b1-6)[GlcNAc(b1-3)Gal(b1-3)]GalNAc
# How it was run: as §1
# [11] = target: GlcNAc(b1-3)GalNAc
# How it was run: as §1
# [12] = target: GlcNAc(b1-3)Man
# How it was run: as §1
# [13] = target: GlcNAc(b1-3)[GlcNAc(b1-4)][GlcNAc(b1-6)]GlcNAc
# How it was run: as §1
# [14] = target: GlcNAc(b1-4)GlcNAc(b1-4)GlcNAc
# How it was run: as §1
# [15] = target: Kdn(a2-3)Gal(b1-3)GlcNAc
# How it was run: as §1
# [16] = target: Man(a1-2)Man(a1-2)Man(a1-3)Man
# How it was run: as §1
# [17] = target: Neu5Ac(a2-3)Gal(b1-3)GalNAc
# How it was run: as §1
# [18] = target: Neu5Ac(a2-3)Gal(b1-3)GlcNAc(b1-6)GalNAc
# How it was run: as §1
# [19] = target: Neu5Ac(a2-3)Gal(b1-3)[Neu5Ac(a2-6)]GlcNAc(b1-3)[Fuc(a1-3)[Gal(b1-4)]GlcNAc(b1-6)]Gal(b1-4)Glc
# How it was run: as §1
# [20] = target: Neu5Ac(a2-3)Gal(b1-4)Glc
# How it was run: as §1
# [21] = target: Neu5Ac(a2-3)Gal(b1-4)[Fuc(a1-3)]GlcNAc(b1-3)Gal(b1-4)GlcNAc
# How it was run: as §1
# [22] = target: Neu5Ac(a2-6)Gal(b1-4)GlcNAc(b1-2)Man(a1-6)[Gal(b1-4)GlcNAc(b1-2)Man(a1-3)]Man(b1-4)GlcNAc(b1-4)GlcNAc
# How it was run: as §1
# [23] = target: Neu5Ac(a2-6)Gal(b1-4)GlcNAc(b1-2)[Neu5Ac(a2-6)Gal(b1-4)GlcNAc(b1-6)]Man(a1-6)[Neu5Ac(a2-6)Gal(b1-4)GlcNAc(b1-2)Man(a1-3)][GlcNAc(b1-4)]Man(b1-4)GlcNAc(b1-4)GlcNAc
# How it was run: as §1
# [24] = target: Neu5Ac(a2-6)Gal(b1-4)GlcNAc(b1-3)Gal(b1-4)GlcNAc(b1-3)Gal(b1-4)GlcNAc
# How it was run: as §1
# [25] = target: Neu5Ac(a2-6)GalNAc(b1-4)GlcNAc
# How it was run: as §1
# [26] = target: Neu5Ac(a2-8)Neu5Ac
# How it was run: as §1
# [27] = target: Neu5Gc(a2-3)Gal(b1-3)GlcNAc
# How it was run: as §1
binder,measurement,setting,value
B160 (Bifidobacterium sp) (protein) MVSHNKRIVAALAAVAAMGIGLAGCGGSDTAGDTKSGSDGGVVNITYMHRLPDSEGMTLVNDIVAKWNKEHPNIQVKATKFDGNAADMIKKLETDVKAGNAPDLAQVGYAEVPEVFTKGLLQDVTDEAAKYKDDFASGPFALMQVDGKTYGLPQDTGPLTYFYNAAEFEKLGITVPKTADELIETAKKTAAQGKYIMTFTPDEAMMMMSGQAGASGPWYKVDGNSWVVNTQTKGSKAVADVYQQLIDNKAALTNPRWDASFDNSIQSGQLIGTVAAAWEAPLFIDSAGGTGAGEWKVTQLGDWFGNGTKTGANGGSGVAVLKGSKHPAEAMEFLDWFNTQVDDLVSQGLVVAATTADAKTPQKWSDYFSGQDVMAEFKTANDNMGDFTYMPGFSAVGAAMKQTAAKAADGSAKVSDVFDTAQKTSVDTLKNLGLSVKE,glycan array binding signal (z-score),[1],-0.172
same,glycan array binding signal (z-score),[2],-0.179
same,glycan array binding signal (z-score),[3],-0.173
same,glycan array binding signal (z-score),[4],-0.166
same,glycan array binding signal (z-score),[5],-0.191
same,glycan array binding signal (z-score),[6],-0.117
same,glycan array binding signal (z-score),[7],-0.177
same,glycan array binding signal (z-score),[8],-0.149
same,glycan array binding signal (z-score),[9],-0.094
same,glycan array binding signal (z-score),[10],-0.164
same,glycan array binding signal (z-score),[11],-0.154
same,glycan array binding signal (z-score),[12],-0.156
same,glycan array binding signal (z-score),[13],-0.174
same,glycan array binding signal (z-score),[14],-0.167
same,glycan array binding signal (z-score),[15],-0.172
same,glycan array binding signal (z-score),[16],-0.159
same,glycan array binding signal (z-score),[17],-0.204
same,glycan array binding signal (z-score),[18],-0.161
same,glycan array binding signal (z-score),[19],-0.173
same,glycan array binding signal (z-score),[20],-0.173
same,glycan array binding signal (z-score),[21],-0.165
same,glycan array binding signal (z-score),[22],-0.136
same,glycan array binding signal (z-score),[23],-0.14
same,glycan array binding signal (z-score),[24],-0.145
same,glycan array binding signal (z-score),[25],-0.167
same,glycan array binding signal (z-score),[26],-0.174
same,glycan array binding signal (z-score),[27],-0.189
